Values joined by “and” are separate entries in the source; they are usually repeats but may differ in a detail not shown here. Equal entries are not always repeated. The campaign covered roughly 5,500 compounds. About 2,000 (36%) were called active. Another 18% or so got no clear call; they are omitted. Cut-off read from the data, not from the text of the source: active = normalized growth mostly below about 0.91 (no sharp cut-off); inconclusive = no clear call, values can overlap the other calls; inactive = mostly above about 0.92. Some of the results follow.
Assay: chemical genetic growth profiling, strain panel (AID 1159580);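 note: tested at 20 µM; growth read once vehicle control cultures reached saturation at 30 °C; 1 = growth at the plate median or of vehicle wells; lower values mean less growth of the strain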
Conditions: S. cerevisiae deletion strains, growth OD

Measured: normalized growth

CCCCNC(=O)NS(=O)(=O)c1ccc(C)cc1
inactive: locus YAL013W, strain DEP1, active compounds read low 0.995 | locus YAL021C, strain ccr4, active compounds read low 1.02 | locus YAL026C, strain drs2, active compounds read low 1.01 | locus YAL030W, strain snc1, active compounds read low 1.02 | locus YAL040C, strain CLN3, active compounds read low 0.997 | locus YBL061C, strain skt5, active compounds read low 1.01 | locus YBR009C, strain hhf1, active compounds read low 0.973 | locus YBR021W, strain FUR4, active compounds read low 1.01 | locus YBR023C, strain chs3, active compounds read low 1.02 | locus YBR171W, strain sec66, active compounds read low 1.01 | locus YBR229C, strain ROT2, active compounds read low 0.993 | locus YBR231C, strain swc5, active compounds read low 1.01 | locus YBR279W, strain paf1, active compounds read low 0.995 | locus YCL011C, strain gbp2, active compounds read low 1 | locus YCL016C, strain dcc1, active compounds read low 0.993 | locus YCL029C, strain bik1, active compounds read low 0.979 | locus YCL061C, strain MRC1 (second series), active compounds read low 1 | locus YCL061C, strain MRC1, active compounds read low 1.01 | locus YCL069W, strain vba3, active compounds read low 1.02 | locus YCR088W, strain abp1, active compounds read low 1.02 | locus YDL005C, strain med2, active compounds read low 1.01 | locus YDL035C, strain GPR1, active compounds read low 0.989 | locus YDL040C, strain nat1, active compounds read low 1.01 | locus YDL074C, strain BRE1, active compounds read low 1.02 | locus YDL101C, strain DUN1, active compounds read low 1.01 | locus YDL134C, strain PPH21, active compounds read low 1 | locus YDL185W, strain tfp1, active compounds read low 0.953 | locus YDL192W, strain arf1, active compounds read low 0.97 | locus YDR001C, strain nth1, active compounds read low 1.02 | locus YDR069C, strain doa4, active compounds read low 1.02 | locus YDR101C, strain arx1, active compounds read low 0.994 | locus YDR137W, strain rgp1, active compounds read low 0.978 | locus YDR159W, strain sac3, active compounds read low 0.93 | locus YDR162C, strain NBP2, active compounds read low 0.974 | locus YDR195W, strain ref2 1.01 | locus YDR297W, strain sur2, active compounds read low 1.01 | locus YDR318W, strain mcm21, active compounds read low 0.978 | locus YDR334W, strain swr1, active compounds read low 1.01 | locus YDR335W, strain msn5, active compounds read low 1.01 | locus YDR363W, strain ESC2, active compounds read low 1.01 | locus YDR388W, active compounds read low 0.974 | locus YDR392W, strain spt3, active compounds read low 0.927 | locus YDR502C, strain sam2, active compounds read low 0.985 | locus YEL003W, strain gim4, active compounds read low 1.02 | locus YEL037C, strain rad23, active compounds read low 1.01 | locus YEL061C, strain CIN8 (second series), active compounds read low 1.01 | locus YEL061C, strain CIN8, active compounds read low 0.99 | locus YER002W, strain NOP16, active compounds read low 1 | locus YER015W, strain faa2, active compounds read low 1.01 | locus YER016W, strain bim1, active compounds read low 0.988 | locus YER110C, active compounds read low 0.982 | locus YER111C, strain swi4, active compounds read low 1.02 | locus YER155C, strain BEM2 (second series), active compounds read low 1.04 | locus YER155C, strain BEM2, active compounds read low 0.985 | locus YER167W, strain BCK2, active compounds read low 0.994 | locus YFR010W, strain ubp6, active compounds read low 1.02 | locus YGL078C, strain dbp3, active compounds read low 0.989 | locus YGL086W, strain mad1, active compounds read low 1 | locus YGL167C, strain pmr1, active compounds read low 1.01 | locus YGL173C, strain kem1, active compounds read low 1.03 | locus YGL227W, strain vid30, active compounds read low 1.01 | locus YGL240W, strain doc1, active compounds read low 1.01 | locus YGL248W, strain PDE1, active compounds read low 1 | locus YGL253W, strain hxk2, active compounds read low 1 | locus YGR078C, strain PAC10, active compounds read low 1.01 | locus YGR135W, strain pre9, active compounds read low 0.986 | locus YGR252W, strain gcn5, active compounds read low 1.21 | locus YHR013C, strain ard1, active compounds read low 0.992 | locus YHR027C, strain rpn1, active compounds read low 1 | locus YHR030C, strain SLT2, active compounds read low 0.99 and 0.938 | locus YHR079C, strain IRE1 (second series), active compounds read low 0.98 | locus YHR079C, strain IRE1, active compounds read low 0.964 | locus YHR094C, strain hxt1, active compounds read low 0.979 | locus YHR129C, strain ARP1, active compounds read low 0.996 | locus YHR142W, strain chs7, active compounds read low 1.02 | locus YHR200W, strain rpn10, active compounds read low 0.985 | locus YIL066C, strain RNR3, active compounds read low 0.988 | locus YIL073C, strain SPO22, active compounds read low 0.831 | locus YIL125W, strain kgd1, active compounds read low 0.962 | locus YIR030C, strain dcg1, active compounds read low 0.982 | locus YJL092W, strain hpr5, active compounds read low 1.01 | locus YJL095W, strain BCK1 (second series), active compounds read low 1.02 | locus YJL095W, strain BCK1, active compounds read low 1.01 and 0.954 | locus YJL115W, strain asf1, active compounds read low 1 | locus YJL129C, strain trk1, active compounds read low 1.01 | locus YJL134W, strain LCB3, active compounds read low 0.99 | locus YJL154C, strain vps35, active compounds read low 1.01 | locus YJL164C, strain tpk1, active compounds read low 1 | locus YJL166W, strain qcr8, active compounds read low 1.02 | locus YJL168C, strain set2, active compounds read low 0.981 | locus YJL187C, strain SWE1 (second series), active compounds read low 0.982 | locus YJL187C, strain SWE1, active compounds read low 1.02 | locus YJR043C, strain POL32, active compounds read low 1.02 | locus YJR066W, strain TOR1, active compounds read low 0.92

Source: PubChem BioAssay AID1159580 (chemical genetic matrix, 2015)
